Holding throughout (test): NCI-60 one-dose screen, 48 h (100 = growth as untreated, 0 = no growth, -100 = all killed)
Common to all, as to conditions: 10 µM unless noted

Assay [1] deals with HCT-15 colon.
Assay [2] deals with HT29 colon.
The test system of assay [3] is SNB-75 CNS.
Assay [4] relates to SNB-19 CNS.
Assay [5] has as its system U251 CNS.
The subject of assay [6] is PC-3 prostate.
Assay [7] deals with SK-MEL-5 melanoma.
Assay [8] has as its system UACC-62 melanoma.
Assay [9] relates to LOX IMVI melanoma.
The test system of assay [10] is SK-MEL-28 melanoma.
In assay [11] the test system is SK-MEL-2 melanoma.
The test system of assay [12] is EKVX NSCLC.
Assay [13] has as its system SN12C renal.
Assay [14] has as its system UO-31 renal.
Assay [15] has as its system TK-10 renal.
Assay [16] concerns CAKI-1 renal.
The test system of assay [17] is A498 renal.
Assay [18] has as its system CCRF-CEM leukemia.
Assay [19] concerns MOLT-4 leukemia.
The test system of assay [20] is ACHN renal.

Values joined by “and” are separate entries in the source; they are usually repeats but may differ in a detail not shown here. Equal values may be shown once. About 83,000 compounds went through this panel and 20% of them were active in at least one assay; those are over-represented in the sample as a whole.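 In brief: 96-well plates, 48 h treatment, single concentration, percent growth endpoint.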 Active and inactive are the calls of the source. The calls were made as follows: active = growth percent below 10; inactive = the rest.

For `CN1C(=O)/C(=C/c2ccc(C(=O)Nc3ncc(Cc4ccccc4Cl)s3)cc2)SC1=S`, the growth was 42.1% (inactive) in [1]; 69.5% (inactive) in assay [2]; 69.4% (inactive) in [3]; 83.3% (inactive) in assay [4]; 89.4% (inactive) in assay [5]; 77.6% (inactive) in [6]. Further, the growth in assay [7] is 62.4% (inactive); in assay [8] it was 18.1% (inactive); in assay [9] it was 45.1% (inactive); in [10] it was 74.8% (inactive); in assay [11], 101% (inactive); in [12] it was 75.6% (inactive). Also, the growth was 68.6% (inactive) in assay [13]; 63.5% (inactive) in assay [14]; 83.6% (inactive) in assay [15]; 34.1% (inactive) in assay [16]; 60.7% (inactive) in assay [17]; 73.7% (inactive) in assay [18]. Moreover, the growth in assay [19] is 82.1% (inactive).

On to `CCC(=C(c1ccc(OCCCN(C)C)cc1)c1ccc(OCCCN(C)C)cc1)c1ccc(Cl)cc1`, for which the growth is -83.3% (active) in assay [1]; -74.5% (active) in assay [2]; -96.6% (active) in assay [3]; -88.3% (active) in assay [4]; -83.4% (active) in assay [5]; -66.2% (active) in assay [6]. The growth in assay [7] is -96.3% (active); in [8], -80% (active); in [9], -84.3% (active); in assay [10], -89.8% (active); in assay [11] it was -72.1% (active); in [12], -86.8% (active). Besides, the growth in assay [13] is -94.1% (active); in assay [14], -93.6% (active); in assay [15], -85.2% (active); in [16], -96.1% (active); in assay [17] it was -86.3% (active); in [18], -67.9% (active). Further, the growth in assay [19] was -61.9% (active).

Take `Cn1ccnc1CN1CCSC(C(=O)Nc2ccccc2)C1` (configuration not stated): the growth is 95.4% (inactive) in [1]; 95.1% (inactive) in [2]; 79.5% (inactive) in [3]; 93% (inactive) in assay [4]; 93.1% (inactive) in assay [5]; 92.3% (inactive) in [6]. The growth in assay [7] was 95.4% (inactive); in assay [8], 87.7% (inactive); in assay [9] it was 98.7% (inactive); in [10] it was 100% (inactive); in assay [11], 102% (inactive); in [12], 106% (inactive). The growth is 91.4% (inactive) in assay [13]; 89.2% (inactive) in assay [14]; 101% (inactive) in assay [15]; 89.2% (inactive) in assay [16]; 97% (inactive) in assay [17]; 94.3% (inactive) in assay [19].

`COc1ccc(-c2cc(=O)c3c(O)cc(O)cc3o2)cc1`: the growth is 103% (inactive) and 100% (inactive) in assay [1]; 110% (inactive) and 109% (inactive) in assay [2]; 99.1% (inactive) and 118% (inactive) in assay [3]; 105% (inactive) and 83.4% (inactive) in [4]; 92.9% (inactive) and 84% (inactive) in assay [5]; 94.9% (inactive) and 83.8% (inactive) in assay [6]. In addition, the growth in [7] is 104% (inactive) and 92.7% (inactive); in assay [8], 104% (inactive) and 96.9% (inactive); in assay [9], 82.8% (inactive) and 91.6% (inactive); in assay [10], 113% (inactive) and 111% (inactive); in [11], 116% (inactive); in assay [12] it was 103% (inactive). The growth in [13] was 102% (inactive) and 82% (inactive); in assay [14], -74.8% (active) and 92.7% (inactive); in assay [15] it was 119% (inactive) and 104% (inactive); in assay [16] it was 108% (inactive) and 105% (inactive); in assay [17], 97.5% (inactive); in assay [18], 94.2% (inactive) and 86.6% (inactive). In assay [19], the growth is 76.4% (inactive) and 85.6% (inactive).

As to `CC(=O)N1N=C(c2ccc(Nc3nc(Nc4ccc(F)cc4)nc(Nc4ccc(F)cc4)n3)cc2)CC1c1ccccc1` (configuration not stated), the growth is 89.3% (inactive) in assay [1]; 96.3% (inactive) in assay [2]; 80.1% (inactive) in assay [3]; 77.3% (inactive) in assay [4]; 85.5% (inactive) in assay [5]; 70% (inactive) in [6]. Also, the growth in assay [7] is 69.6% (inactive); in assay [8], 95.4% (inactive); in assay [9], 103% (inactive); in [10], 97.5% (inactive); in [11], 59.9% (inactive); in assay [13], 112% (inactive). The growth in [14] was 80.2% (inactive); in assay [15], 97.6% (inactive); in assay [20], 84.6% (inactive); in assay [16] it was 114% (inactive); in assay [17], 85.5% (inactive); in assay [18], -14.7% (active). For the same compound, the growth in assay [19] is 70.2% (inactive).

With `O=c1cc(N/N=C/c2ccc(F)cc2)c2cc(Cl)ccc2[nH]1`, the growth in assay [1] is 83.4% (inactive); in [2] it was 88.4% (inactive); in assay [3] it was 131% (inactive); in [4], 91.1% (inactive); in assay [5], 94.4% (inactive); in [6], -43% (active). The growth was 11.6% (inactive) in [7]; 80.4% (inactive) in [8]; 95.6% (inactive) in [9]; 90% (inactive) in assay [10]; 77.2% (inactive) in [11]; 92.3% (inactive) in [13]. In addition, the growth in assay [14] was 79% (inactive); in [15], 91.5% (inactive); in [20], 91.1% (inactive); in [16], 99% (inactive); in assay [17], 90.5% (inactive); in [18] it was -13.2% (active). Also, in assay [19], the growth is -15.8% (active).

For `COc1ccc(C(=O)c2ccc(OC)c(OC)c2OC)cc1`, the growth in [1] was 26.6% (inactive) and 27.2% (inactive); in assay [2] it was 4.69% (active) and 12.7% (inactive); in [3] it was -3.95% (active); in assay [4], 43.6% (inactive) and 41.7% (inactive); in assay [5], 31.3% (inactive) and 26.2% (inactive); in [6], 35.5% (inactive) and 32.9% (inactive). Further, the growth in assay [7] was 18.8% (inactive); in assay [8] it was 40.8% (inactive) and 50.7% (inactive); in assay [9] it was 34.3% (inactive) and 39.8% (inactive); in assay [10], 45.3% (inactive) and 50.3% (inactive); in assay [11], 17.6% (inactive) and 57.5% (inactive); in assay [13], 56.1% (inactive) and 43.4% (inactive). For the same compound, the growth is 41.8% (inactive) and 24.1% (inactive) in [14]; 34.4% (inactive) and 54.2% (inactive) in assay [15]; 42.5% (inactive) and 53.8% (inactive) in [20]; 14.4% (inactive) and 21% (inactive) in assay [16]; 4.87% (active) and -9.47% (active) in assay [17]; 37.3% (inactive) in assay [18]. The growth in [19] was 41.5% (inactive) and 36.8% (inactive).

(Values after PubChem BioAssay (NCI).)
